{"source": "PubChem BioAssay (NCI)", "note": "The panel holds about 83,000 compounds, 20% with a hit somewhere; the sample as a whole holds those more often.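 Single-concentration screen, 48 h exposure, 96-well plates. Endpoint: percent growth. Below 10 = active.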 The source made the active and inactive calls."}
{"system": "SK-OV-3 ovarian", "assay": "NCI-60 one-dose screen, 48 h (100 = growth as untreated, 0 = no growth, -100 = all killed)", "settings": "10 µM unless noted"}
{"compound": "Cc1cc(C(c2ccccc2)c2ccccc2)ccc1NS(=O)(=O)c1ccccc1", "growth": "109% (inactive)"}
{"compound": "c1ccc2[nH]c(SSc3nc4ncncc4[nH]3)nc2c1", "growth": "24.1% (inactive)"}
{"compound": "O[C@H]1CO[C@H]2[C@@H]1OC[C@@H]2Oc1ccc(Nc2ccnc(Nc3ccc(O[C@H]4CO[C@H]5[C@@H]4OC[C@@H]5O)c(Cl)c3)n2)cc1Cl", "growth": "19.1% (inactive)"}
{"compound": "CCOC(=O)c1cnn2c(-c3ccc(Cl)cc3)nc(NCc3ccccc3)nc12", "growth": "112% (inactive)"}
{"compound": "COc1ccc(/C(C)=C(\\c2ccc(Cl)cc2)c2ccc(OCCN3CCCCC3)cc2)cc1F", "growth": "63% (inactive)"}
{"compound": "Cn1cc(-c2ccc3nc(-c4ccc(CC(=O)Nc5cc(C(C)(C)C)no5)cc4)cnc3c2)cn1", "growth": "11.2% [30 µM] (inactive)"}
{"compound": "Nc1ccc(-c2cc3c(Nc4ccc(OCc5cccc(F)c5)c(Cl)c4)ncnc3s2)cc1", "growth": "-2.32% (active)"}
{"compound": "CC(C)OC(=O)NNC(=O)c1ccncc1", "growth": "106% (inactive)"}
{"compound": "CCOC(=O)N1CCc2c(sc3c2C(=O)N[C@H](c2ccc(OC)cc2)N3)C1", "growth": "65.4% (inactive)"}
{"compound": "O=[N+]([O-])c1ccc(-c2cc3c(Nc4ccc(OCc5cccc(Cl)c5)c(Cl)c4)ncnc3s2)cc1", "growth": "58.5% (inactive)"}
{"compound": "CCOC(=O)c1ccc(NC(=O)CCCN(CC)CC)cc1", "growth": "109% (inactive)"}
{"compound": "Nc1ccn(C2OC(F)(CO)C(O)C2F)c(=O)n1", "note": "(configuration not stated)", "growth": "33.4% (inactive)"}
